Measurements: PubChem BioAssay AID1159580 (chemical genetic matrix, 2015)
About 2,000 (36%) of roughly 5,500 compounds were called active. Roughly 18% stayed inconclusive and do not appear here. No stated cut-off is given here; in the data, active means normalized growth mostly below about 0.91 (no sharp cut-off); inconclusive means no clear call, values can overlap the other calls; inactive means mostly above about 0.92. This is one part of the list.

Experiment: chemical genetic growth profiling, strain panel (AID 1159580);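 further: tested at 20 µM; growth read once vehicle control cultures reached saturation at 30 °C; 1 = growth at the plate median or of vehicle wells; lower values mean less growth of the strain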
Conditions: growth OD
[1] = S. cerevisiae deletion strains, locus YAL013W, strain DEP1, active compounds read low
[2] = S. cerevisiae deletion strains, locus YBR229C, strain ROT2, active compounds read low
[3] = S. cerevisiae deletion strains, locus YDL101C, strain DUN1, active compounds read low
[4] = S. cerevisiae deletion strains, locus YDR150W, strain NUM1, active compounds read low
[5] = S. cerevisiae deletion strains, locus YEL061C, strain CIN8, active compounds read low
[6] = S. cerevisiae deletion strains, locus YGR078C, strain PAC10, active compounds read low
[7] = S. cerevisiae deletion strains, locus YHR030C, strain SLT2, active compounds read low
[8] = S. cerevisiae deletion strains, locus YHR087W, strain rtc3, active compounds read low
[9] = S. cerevisiae deletion strains, locus YJR043C, strain POL32, active compounds read low
[10] = S. cerevisiae deletion strains, locus YJR075W, strain HOC1, active compounds read low
[11] = S. cerevisiae deletion strains, locus YLR039C, strain RIC1, active compounds read low
[12] = S. cerevisiae deletion strains, locus YLR058C, strain SHM2 (second series), active compounds read low
[13] = S. cerevisiae deletion strains, locus YLR085C, strain ARP6, active compounds read low
[14] = S. cerevisiae deletion strains, locus YLR262C, strain YPT6, active compounds read low
[15] = S. cerevisiae deletion strains, locus YML094W, strain GIM5, active compounds read low
[16] = S. cerevisiae deletion strains, locus YMR219W, strain ESC1, active compounds read low
[17] = S. cerevisiae deletion strains, locus YMR263W, strain SAP30, active compounds read low
[18] = S. cerevisiae deletion strains, locus YNL153C, strain GIM3, active compounds read low
[19] = S. cerevisiae deletion strains, locus YNL298W, strain CLA4 (second series), active compounds read low
[20] = S. cerevisiae deletion strains, locus YNL322C, strain KRE1, active compounds read low
[21] = S. cerevisiae deletion strains, locus YNR030W, strain Alg12, active compounds read low
[22] = S. cerevisiae deletion strains, locus YOL006C, strain TOP1, active compounds read low
[23] = S. cerevisiae deletion strains, locus YPL055C, strain LGE1, active compounds read low
[24] = S. cerevisiae deletion strains, locus YPL241C, strain CIN2, active compounds read low
[25] = S. cerevisiae deletion strains, locus YPR135W, strain CTF4, active compounds read low
[26] = S. cerevisiae strains, strain wild type, active compounds read low
[27] = S. cerevisiae deletion strains, locus YDL134C, strain PPH21, active compounds read low
[28] = S. cerevisiae deletion strains, locus YKL190W, strain CNB1, active compounds read low
[29] = S. cerevisiae deletion strains, locus YMR307W, strain GAS1, active compounds read low
[30] = S. cerevisiae deletion strains, locus YNL128W, strain TEP1, active compounds read low

Measured: normalized growth

CSc1nc(N)nc(N2CCCCC2)n1
inactive: [1] 1 | [2] 1 | [3] 1 | [4] 0.982 | [5] 1 | [6] 1 | [7] 0.951 | [8] 1 | [9] 1 | [10] 1 | [11] 1.01 | [12] 1.02 | [13] 0.936 | [14] 1.02 | [15] 0.944 | [16] 1.01 | [17] 1.02 | [18] 0.99 | [19] 1.02 | [20] 1 | [21] 1.01 | [22] 0.812 | [23] 0.939 | [24] 0.935 | [25] 0.946 | [26] 1.01

CNC(=O)[C@H]1O[C@@H](n2cnc3c(NCc4ccc(N)cc4)ncnc32)C(O)[C@H]1O (stereo partly specified)
inactive: [1] 0.978 | S. cerevisiae deletion strains, locus YAL040C, strain CLN3, active compounds read low 0.991 | S. cerevisiae deletion strains, locus YER002W, strain NOP16, active compounds read low 1.02 | [6] 0.986 | S. cerevisiae deletion strains, locus YNL175C, strain NOP13, active compounds read low 1.02 | S. cerevisiae deletion strains, locus YNL197C, strain WHI3, active compounds read low 1.01 | S. cerevisiae deletion strains, locus YNL224C, strain SQS1, active compounds read low 1.02 | S. cerevisiae deletion strains, locus YOR083W, strain WHI5 (second series), active compounds read low 0.995

NCC1OC(OC2C(CO)OC(OC3C(O)C(N)CC(N)C3OC3OC(CO)C(O)CC3N)C2O)C(N)C(O)C1OC1OC(CO)C(O)C(O)C1O (stereo unspecified)
inactive: [1] 0.997 | S. cerevisiae deletion strains, locus YBR021W, strain FUR4, active compounds read low 1.17 | [2] 0.999 | S. cerevisiae deletion strains, locus YCL029C, strain bik1, active compounds read low 0.977 | S. cerevisiae deletion strains, locus YDL035C, strain GPR1, active compounds read low 0.996 | S. cerevisiae deletion strains, locus YDL074C, strain BRE1, active compounds read low 0.993 | [3] 0.992 | [27] 1.01 | S. cerevisiae deletion strains, locus YDL185W, strain tfp1, active compounds read low 0.958 | S. cerevisiae deletion strains, locus YDL192W, strain arf1, active compounds read low 0.984 | S. cerevisiae deletion strains, locus YDR101C, strain arx1, active compounds read low 0.978 | [4] 0.991 | S. cerevisiae deletion strains, locus YDR162C, strain NBP2, active compounds read low 0.992 | S. cerevisiae deletion strains, locus YDR318W, strain mcm21, active compounds read low 0.997 | S. cerevisiae deletion strains, locus YDR388W, active compounds read low 0.998 | S. cerevisiae deletion strains, locus YDR502C, strain sam2, active compounds read low 0.988 | [5] 0.995 | S. cerevisiae deletion strains, locus YER110C, active compounds read low 0.986 | S. cerevisiae deletion strains, locus YER155C, strain BEM2, active compounds read low 0.995 | S. cerevisiae deletion strains, locus YER167W, strain BCK2, active compounds read low 0.997 | S. cerevisiae deletion strains, locus YGL078C, strain dbp3, active compounds read low 0.997 | S. cerevisiae deletion strains, locus YGL086W, strain mad1, active compounds read low 1.01 | S. cerevisiae deletion strains, locus YGL248W, strain PDE1, active compounds read low 0.996 | [6] 0.974 | S. cerevisiae deletion strains, locus YGR135W, strain pre9, active compounds read low 0.993 | S. cerevisiae deletion strains, locus YGR229C, strain SMI1, active compounds read low 0.991 | S. cerevisiae deletion strains, locus YGR252W, strain gcn5, active compounds read low 1.18 | [7] 0.993 | S. cerevisiae deletion strains, locus YHR079C, strain IRE1 (second series), active compounds read low 0.986 | S. cerevisiae deletion strains, locus YHR094C, strain hxt1, active compounds read low 0.975 | S. cerevisiae deletion strains, locus YHR129C, strain ARP1, active compounds read low 0.988 | S. cerevisiae deletion strains, locus YHR200W, strain rpn10, active compounds read low 0.993 | S. cerevisiae deletion strains, locus YIL066C, strain RNR3, active compounds read low 0.987 | S. cerevisiae deletion strains, locus YIL073C, strain SPO22, active compounds read low 0.899 | S. cerevisiae deletion strains, locus YIL125W, strain kgd1, active compounds read low 0.995 | S. cerevisiae deletion strains, locus YIR030C, strain dcg1, active compounds read low 0.988 | S. cerevisiae deletion strains, locus YJL095W, strain BCK1, active compounds read low 0.982 | S. cerevisiae deletion strains, locus YJL134W, strain LCB3, active compounds read low 0.992 | S. cerevisiae deletion strains, locus YJL168C, strain set2, active compounds read low 0.986 | S. cerevisiae deletion strains, locus YJL187C, strain SWE1 (second series), active compounds read low 0.988 | [9] 0.992 | [10] 0.98 | S. cerevisiae deletion strains, locus YKL009W, strain mrt4, active compounds read low 0.976 | S. cerevisiae deletion strains, locus YKL068W, active compounds read low 0.978 | S. cerevisiae deletion strains, locus YKL085W, strain MDH1 (second series), active compounds read low 0.983 | S. cerevisiae deletion strains, locus YKL085W, strain MDH1, active compounds read low 0.983 | [28] 0.995 | S. cerevisiae deletion strains, locus YKR001C, strain vps1, active compounds read low 0.991 | [11] 0.944 | S. cerevisiae deletion strains, locus YLR058C, strain SHM2, active compounds read low 0.999 | S. cerevisiae deletion strains, locus YLR102C, strain apc9, active compounds read low 0.997 | [14] 0.916 | S. cerevisiae deletion strains, locus YLR268W, strain sec22, active compounds read low 0.962 | S. cerevisiae deletion strains, locus YLR330W, strain CHS5, active compounds read low 0.985 | S. cerevisiae deletion strains, locus YLR342W, strain FKS1 (second series), active compounds read low 1.07 | S. cerevisiae deletion strains, locus YLR371W, strain rom2, active compounds read low 0.986 | S. cerevisiae deletion strains, locus YLR418C, strain cdc73, active compounds read low 1 | S. cerevisiae deletion strains, locus YML016C, strain PPZ1, active compounds read low 1.01 | S. cerevisiae deletion strains, locus YML032C, strain rad52, active compounds read low 0.981 | S. cerevisiae deletion strains, locus YML124C, strain tub3, active compounds read low 1.01 | S. cerevisiae deletion strains, locus YMR078C, strain ctf18, active compounds read low 0.993 | S. cerevisiae deletion strains, locus YMR223W, strain ubp8, active compounds read low 1.03 | [17] 0.985 | [29] 1.11 | S. cerevisiae deletion strains, locus YNL067W, strain RPL9B, active compounds read low 0.976 | [30] 0.994 | [18] 0.988 | S. cerevisiae deletion strains, locus YNL233W, strain BNI4, active compounds read low 1 | S. cerevisiae deletion strains, locus YNL250W, strain rad50, active compounds read low 1 | S. cerevisiae deletion strains, locus YNL271C, strain bni1, active compounds read low 0.985 | S. cerevisiae deletion strains, locus YNL298W, strain CLA4, active compounds read low 0.984 | S. cerevisiae deletion strains, locus YNL307C, strain MCK1, active compounds read low 1 | [20] 0.995 | S. cerevisiae deletion strains, locus YNR052C, strain pop2, active compounds read low 0.991 | [22] 0.948 | S. cerevisiae deletion strains, locus YOL012C, strain htz1 1.18 | S. cerevisiae deletion strains, locus YOL147C, strain pex11, active compounds read low 0.998 | S. cerevisiae deletion strains, locus YOR061W, strain CKA2, active compounds read low 0.997 | S. cerevisiae deletion strains, locus YOR069W, strain VPS5, active compounds read low 1 | S. cerevisiae deletion strains, locus YOR136W, strain idh2, active compounds read low 0.986 | S. cerevisiae deletion strains, locus YOR144C, strain elg1, active compounds read low 0.985 | S. cerevisiae deletion strains, locus YOR184W, strain ser1, active compounds read low 0.97 | S. cerevisiae deletion strains, locus YOR316C, strain cot1, active compounds read low 0.965 | [23] 0.966 | [24] 0.997 | S. cerevisiae deletion strains, locus YPR119W, strain clb2, active compounds read low 0.999 | S. cerevisiae deletion strains, locus YPR141C, strain kar3, active compounds read low 0.985 | S. cerevisiae deletion strains, locus YPR163C, strain tif3, active compounds read low 0.983 | S. cerevisiae deletion strains, locus YPR167C, strain met16, active compounds read low 0.981 | S. cerevisiae deletion strains, strain wtn01, active compounds read low 0.954 | [26] 1

CC(C)(C)C1=NN(c2ccccc2)C(=O)C1
active: [11] 0.666 | [13] 0.637 | [14] 0.707 | [26] 0.884
inactive: [1] 0.973 | [2] 0.959 | S. cerevisiae deletion strains, locus YCL061C, strain MRC1, active compounds read low 0.966 | [3] 0.983 | [27] 0.975 | [4] 0.952 | [5] 0.994 | [6] 0.956 | [7] 0.863 | [8] 1 | [9] 1.01 | [10] 0.939 | [28] 0.956 | [12] 0.972 | [15] 0.984 | [16] 0.966 | [29] 0.803 | [18] 0.981 | [19] 0.929 | [20] 0.981 | [21] 0.888 | [22] 0.808 | [23] 1.03 | [24] 0.89 | [25] 0.656

CC1=NN(c2cccc(S(N)(=O)=O)c2)C(=O)C1
inactive: [1] 1.01 | [2] 1 | [3] 1.03 | [27] 0.978 | [4] 0.985 | [5] 1 | [6] 1 | [7] 1.04 | [8] 1.01 | [9] 0.999 | [10] 1.03 | [28] 0.985 | [11] 0.975 | [12] 0.998 | [13] 1.04 | [14] 0.952 | [15] 1.12 | [16] 1.01 | [17] 0.994 | [29] 1.04 | [30] 0.977 | [18] 1.01 | [19] 1.01 | [20] 1.01 | [21] 0.999 | [23] 1.03 | [25] 1.08
